PrP 5UTR inh: inhibition of PrP 5' UTR reporter expression | inhibition, % (concentration not given with the values) | AID 488862, 2010 | cell-based PrP 5' UTR mRNA reporter, plate reader | 0.35% of 340,000 active; in the data active = inhibition above about 52%
PrPC surface inh: inhibitors of human cell surface prion protein PrPC, primary screen, cell-based, TR-FRET; 0.43% of 370,000 active; inhibition, % at 13.8 µM; AID 720596, 2013; TR-FRET read-out; Major prion protein (Homo sapiens), P04156; in the data active = inhibition above about 24%
SSB-PriA inh: inhibitors of Klebsiella pneumoniae PriA binding to SSB C-terminal tail, primary screen, biochemical, AlphaScreen; 0.6% of 430,000 active; AlphaScreen SSBct-PriA binding, biotinylated peptide; PriA–SSB C-terminal tail interaction (Klebsiella pneumoniae); AID 1272365, 2023; inhibition, % at 33 µM; in the data active = inhibition mostly above about 37%, no sharp cut-off; inactive = mostly below about 20%
MazF activator: activators of E. coli MazEF toxin-antitoxin RNase, primary screen, biochemical, fluorescence, uHTS; Endoribonuclease toxin MazF (Escherichia coli (strain K12)), P0AE70; FAM/BHQ RNA-DNA oligo cleavage fluorescence, 5 h; activation, % at 20 µM; 0.32% of 350,000 active; AID 504720, 2011; in the data active = activation above about 50%
Target sequence (P0AE70 whole entry, looked up): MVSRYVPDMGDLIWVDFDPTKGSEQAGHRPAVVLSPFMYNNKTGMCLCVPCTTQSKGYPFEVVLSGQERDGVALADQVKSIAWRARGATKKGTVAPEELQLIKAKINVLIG
PfHsp40 rescue: rescue of yeast from PfHsp40 toxicity, primary screen, S. cerevisiae, ATP luminescence | S. cerevisiae expressing PfHsp40, growth rescue | growth rescue, % at 12.5 µM | 0.68% of 340,000 active | AID 504582, 2011; in the data active = growth rescue above about 28%, passing the limit was not always enough; inconclusive = no clear call, values can overlap the other calls;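 also: yeast W303a lacking pdr1 and pdr3 grown in galactose medium; growth measured after three days at 30 °C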
Numbers stand for hits; . = inactive; ? = inconclusive; / = no result given; + = active, no number; ! = not confirmed by another sample. Rows were chosen to be rich in hits. Some 1.8% of all compounds tested hit in one or more screens of this group.

SMILES | PrP 5UTR inh | PrPC surface inh | SSB-PriA inh | MazF activator | PfHsp40 rescue
COC(=O)c1ccc(NC(=S)N(Cc2cccnc2)Cc2ccco2)cc1 | . | . | . | . | .
Cc1c(C(=O)N2CCN(Cc3ccc4c(c3)OCO4)CC2)cccc1[N+](=O)[O-] | . | . | . | . | .
CCOC(=O)c1csc(NC(=O)c2ccccc2)n1 | . | . | . | . | .
CCOc1cccc2sc(N(CCCn3ccnc3)C(=O)c3ccc(Cl)s3)nc12 | / | / | 50 | / | /
Cn1c(NC(=O)CCc2ccccc2)cc(=O)n(C)c1=O | . | . | 46 | . | .
CCN(CC(=O)Nc1ccc(NC(C)=O)cc1)CC(=O)Nc1ccc(Cl)c(Cl)c1 | . | . | . | . | .
N#Cc1nc(-c2ccccc2F)oc1N1CCCCCC1 | / | / | 86 | / | /
O=[N+]([O-])c1cccc(NN=Cc2ccc(N3CCOCC3)cc2)c1 | / | / | 52 | / | /
COc1ccc(C2NCCc3c2[nH]c2ccccc32)cc1CN1CCc2cc(OC)c(OC)cc2C1C (stereo not given) | . | / | 44 | . | .
FC(F)C(F)(F)Oc1cccc(Nc2nccn3c(-c4ccc5ccccc5c4)cnc23)c1 | / | . | / | / | /
c1c[nH]c(CN2CCN(Cc3ncc[nH]3)CC2)n1 | . | . | . | . | 384
COc1ccc(CNc2ncnc3sccc23)cc1OC | . | . | . | . | .
O=C(Nc1nc(-c2ccccn2)cs1)c1ccccn1 | / | / | 162.5 | / | /
O=C(O)COc1ccccc1C(Nc1ccccn1)c1cc(Cl)c2cccnc2c1O (stereo not given) | . | . | . | . | 58
CCC(=O)NC(c1ccc(C)cc1)c1cc(Cl)c2cccnc2c1O (stereo not given) | . | / | . | . | ?
COc1ccc(CSCCNC(=S)Nc2ccccc2)cc1Cl | . | . | . | . | 45
CN(C)c1cccc(C(=O)N2CCCC[C@H](c3ccc(F)cc3)C2)c1 | / | / | 57 | / | /
Cc1cc(C(=O)CCl)c(C)n1CCc1ccc(Cl)cc1 | . | . | 41 | . | .
COc1ccc(CCC(=O)NCCn2ccnc2-c2ncccn2)cc1 | / | / | 96.0 | / | /
Oc1ccc(CNc2ccccc2F)c2cccnc12 | . | . | . | . | 39
S=C(NCCSCc1c(Cl)cccc1Cl)Nc1ccccc1 | . | . | . | . | 285
CC(=O)c1cccc(OCc2cc(C(=O)N(C)Cc3cnccn3)no2)c1 | . | . | . | . | .
Cc1c(NS(=O)(=O)c2cccc(C(=O)Nc3ccccc3)c2)c(=O)n(-c2ccccc2)n1C | . | . | . | . | .
CCN1C(C)=C(C)S/C1=C1\SC(=S)N(NC(C)=O)C1=O | . | . | . | . | .
O=C(O)Cc1nc(-c2ccccn2)n[nH]1 | / | / | . | / | /
SMILES | PrP 5UTR inh | PrPC surface inh | SSB-PriA inh | MazF activator | PfHsp40 rescue
O=C(Nc1nc(-c2ccccn2)cs1)c1ccccc1C(F)(F)F | / | / | 88.2 | / | /
COc1ccc(-c2cc(NCc3ccccn3)n3ncnc3n2)cc1 | . | . | . | . | .
CC(CC(=O)Nc1ccc2c(c1)OCCO2)=NNC(=O)Cc1ccccc1 | / | / | . | / | /
O=c1c(O)cccc2cc(O)c(O)c(O)c12 | . | . | / | 281 | 627
COc1ccc(CC(=O)N2CCN(c3ccccc3F)CC2)cc1OC | . | . | . | . | .
COc1cccc(C(=O)Nc2cc(C)nn2-c2nc3c(cnn3-c3cccc(C)c3C)c(=O)[nH]2)c1OC | / | / | 94 | / | /
Oc1ccc(CNc2ncccn2)c2cccnc12 | / | / | 76 | / | /
COc1ccc(-n2c(C)nc3ccc(NC(=O)CCCc4ccccc4)cc3c2=O)cc1 | / | / | . | / | /
CC(C)(Oc1ccc(Cl)cc1)C(=O)N1CCC(Cn2cccn2)CC1 | / | / | . | / | /
C=CCNc1nc(N)c(C(=O)Nc2cc(C)on2)s1 | . | . | . | . | .
CC(=O)Nc1nc(C)c(C(C)=O)s1 | . | . | . | . | .
Cc1nc(C(=O)Nc2nc(-c3ccccn3)cs2)c(C(C)C)s1 | / | / | 68.0 | / | /
O=c1cc2c(=O)oc3cc(O)c(O)oc3c2c(O)c1O | . | . | . | 55 | .
CCc1cc(C(=O)NN=Cc2c(C)[nH]c3ccccc23)cs1 | / | / | . | / | /
CCC(CO)Nc1ccn2nc(-c3ccccc3)cc2n1 (stereo not given) | / | . | / | / | /
O=C(NCc1ccc(C(F)(F)F)cc1)C1CC(c2cccc(F)c2)=NO1 (stereo not given) | . | . | . | . | .
Cc1nnsc1C(=O)Nc1nc(-c2ccccn2)cs1 | / | / | 135.5 | / | /
C/C(CC(=O)N(C(C)C)C(C)C)=N\NC(=O)COc1ccc(Cl)cc1Cl | . | . | / | . | .
COc1cccc2cc(-c3nnc(NC(=O)c4cccc(S(C)(=O)=O)c4)o3)oc12 | / | / | 90 | / | /
O=[N+]([O-])c1ccc2[nH]c(O)c(N=Nc3ccc(F)cc3)c2c1 | . | . | . | 316 | .
O=c1[nH]nc(Cc2ccccc2)c2ccccc12 | . | . | . | . | .
CCOc1ccc2c(c1)c1nnc(SCC3CCCO3)nc1n2C (stereo not given) | . | . | . | . | .
CCc1ccccc1NC(=O)c1cc(S(=O)(=O)N2CCc3ccccc32)cn1C | . | . | . | . | .
COc1ccc(-c2csc(NC(=O)CS(=O)(=O)c3ccccc3)n2)cc1 | . | . | . | . | .
Cc1sc(NC(=O)c2cccc(C(F)(F)F)c2)nc1-c1ccccc1 | / | / | . | / | /
SMILES | PrP 5UTR inh | PrPC surface inh | SSB-PriA inh | MazF activator | PfHsp40 rescue
CCC1(c2ccccc2)NC(=O)N(CC(=O)N(C)CC(=O)Nc2cccc(F)c2)C1=O (stereo not given) | . | . | . | . | .
COc1cc(Sc2ccc(C)cc2)c(OC)cc1N | . | . | 79 | . | .
O=S(=O)(NCC(c1ccco1)N1CCCCC1)c1cccc(C(F)(F)F)c1 (stereo not given) | . | . | . | . | .
CCCCC(c1nnnn1Cc1ccco1)N1CCN(c2nc3ccccc3s2)CC1 (stereo not given) | . | . | . | . | 27
CC(C)(C)c1nc(SCC(=O)NC2CCCC2)c2ccccc2n1 | . | . | . | . | .
O=C(CC12CC3CC(CC(O)(C3)C1)C2)Nc1nc(-c2ccccn2)cs1 | / | / | 97.5 | / | /
Cc1ccc(CNC(=O)CSc2ccc(-c3ccccn3)nn2)cc1 | . | . | . | . | 219
Cc1ccc(/C=N/NC(=O)c2cc(C)oc2C)cc1 | / | . | . | . | /
Cc1cc(=O)[nH]c(-n2nc(C)cc2N)n1 | / | / | 96 | / | /
COc1cc(C=NNc2nc3ccccc3s2)ccc1O | / | / | . | / | /
COc1ccccc1-c1ccc(=O)n(CC(=O)N2CCN(c3ccc(-c4ccccn4)nn3)CC2)n1 | / | / | 104 | / | /
CC(C)Cn1c(SCC(=O)NC2CC2)nc2ccc(Cl)cc2c1=O | / | . | / | . | /
O=C(NCN1CCN(c2ccccc2F)CC1)c1ccccc1 | . | . | . | . | .
Cc1cc(C)c(Nc2cc(S(=O)(=O)O)c(N)c3c2C(=O)c2ccccc2C3=O)c(C)c1 | . | . | . | . | 71

Screening results: PubChem, several laboratories
